# Measured values published in PubChem BioAssay AID1159580 (chemical genetic matrix, 2015).
# “And” between values parts separate entries of the source, which are not always exact repeats. Equal values may be shown once. The whole screen tested about 5,500 compounds, of which about 2,000 (36%) were called active. Inconclusive results (about 18%) are left out. Some of the results follow. Unmarked numbers belong to inactive results. No stated cut-off is given here; in the data, active means normalized growth mostly below about 0.91 (no sharp cut-off); inconclusive means no clear call, values can overlap the other calls; inactive means mostly above about 0.92.
# Test: chemical genetic growth profiling, strain panel (AID 1159580);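 further: tested at 20 µM; growth read once vehicle control cultures reached saturation at 30 °C; 1 = growth at the plate median or of vehicle wells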
# Settings: S. cerevisiae deletion strains, growth OD
smiles,measurement,setting,value
CC(C)=CCOc1cc2oc(=O)ccc2cc1O,normalized growth,"locus YAL021C, strain ccr4, stronger effect = lower value",0.977
same,normalized growth,"locus YAL026C, strain drs2, stronger effect = lower value",0.919
same,normalized growth,"locus YAL030W, strain snc1, stronger effect = lower value",0.978
same,normalized growth,"locus YBL061C, strain skt5, stronger effect = lower value",0.94
same,normalized growth,"locus YBR009C, strain hhf1, stronger effect = lower value",0.937
same,normalized growth,"locus YBR021W, strain FUR4, stronger effect = lower value",0.876
same,normalized growth,"locus YBR023C, strain chs3, stronger effect = lower value",0.929
same,normalized growth,"locus YBR171W, strain sec66, stronger effect = lower value",0.915
same,normalized growth,"locus YBR229C, strain ROT2, stronger effect = lower value",0.967
same,normalized growth,"locus YBR231C, strain swc5, stronger effect = lower value",0.93
same,normalized growth,"locus YBR279W, strain paf1, stronger effect = lower value",0.962
same,normalized growth,"locus YCL011C, strain gbp2, stronger effect = lower value",0.911
same,normalized growth,"locus YCL016C, strain dcc1, stronger effect = lower value",0.965
same,normalized growth,"locus YCL029C, strain bik1, stronger effect = lower value",0.961
same,normalized growth,"locus YCL061C, strain MRC1, stronger effect = lower value",0.94
same,normalized growth,"locus YCL069W, strain vba3, stronger effect = lower value",0.94
same,normalized growth,"locus YCR088W, strain abp1, stronger effect = lower value",0.957
same,normalized growth,"locus YDL005C, strain med2, stronger effect = lower value",0.956
same,normalized growth,"locus YDL035C, strain GPR1, stronger effect = lower value",0.894
same,normalized growth,"locus YDL040C, strain nat1, stronger effect = lower value",0.951
same,normalized growth,"locus YDL074C, strain BRE1, stronger effect = lower value",0.808
same,normalized growth,"locus YDL101C, strain DUN1, stronger effect = lower value",0.935
same,normalized growth,"locus YDL185W, strain tfp1, stronger effect = lower value",0.965
same,normalized growth,"locus YDL192W, strain arf1, stronger effect = lower value",0.879 (active)
same,normalized growth,"locus YDR001C, strain nth1, stronger effect = lower value",0.965
same,normalized growth,"locus YDR069C, strain doa4, stronger effect = lower value",0.944
same,normalized growth,"locus YDR101C, strain arx1, stronger effect = lower value",0.919
same,normalized growth,"locus YDR137W, strain rgp1, stronger effect = lower value",0.881
same,normalized growth,"locus YDR159W, strain sac3, stronger effect = lower value",0.881
same,normalized growth,"locus YDR162C, strain NBP2, stronger effect = lower value",0.876
same,normalized growth,"locus YDR195W, strain ref2",1.02
same,normalized growth,"locus YDR297W, strain sur2, stronger effect = lower value",0.969
same,normalized growth,"locus YDR318W, strain mcm21, stronger effect = lower value",0.902 (active)
same,normalized growth,"locus YDR334W, strain swr1, stronger effect = lower value",0.927
same,normalized growth,"locus YDR335W, strain msn5, stronger effect = lower value",0.968
same,normalized growth,"locus YDR388W, stronger effect = lower value",0.96
same,normalized growth,"locus YDR392W, strain spt3, stronger effect = lower value",0.706 (active)
same,normalized growth,"locus YDR502C, strain sam2, stronger effect = lower value",0.909 (active)
same,normalized growth,"locus YEL003W, strain gim4, stronger effect = lower value",0.935
same,normalized growth,"locus YEL037C, strain rad23, stronger effect = lower value",0.941
same,normalized growth,"locus YEL061C, strain CIN8 (second series), stronger effect = lower value",0.938
same,normalized growth,"locus YEL061C, strain CIN8, stronger effect = lower value",0.957
same,normalized growth,"locus YER015W, strain faa2, stronger effect = lower value",0.937
same,normalized growth,"locus YER016W, strain bim1, stronger effect = lower value",0.962
same,normalized growth,"locus YER110C, stronger effect = lower value",0.971
same,normalized growth,"locus YER111C, strain swi4, stronger effect = lower value",0.95
same,normalized growth,"locus YER155C, strain BEM2 (second series), stronger effect = lower value",0.685 (active)
same,normalized growth,"locus YER155C, strain BEM2, stronger effect = lower value",0.962
same,normalized growth,"locus YER167W, strain BCK2, stronger effect = lower value",0.881 (active)
same,normalized growth,"locus YFR010W, strain ubp6, stronger effect = lower value",0.942
same,normalized growth,"locus YGL078C, strain dbp3, stronger effect = lower value",0.97
same,normalized growth,"locus YGL086W, strain mad1, stronger effect = lower value",0.882 (active)
same,normalized growth,"locus YGL167C, strain pmr1, stronger effect = lower value",0.939
same,normalized growth,"locus YGL173C, strain kem1, stronger effect = lower value",0.926
same,normalized growth,"locus YGL227W, strain vid30, stronger effect = lower value",0.957
same,normalized growth,"locus YGL240W, strain doc1, stronger effect = lower value",0.886
same,normalized growth,"locus YGL248W, strain PDE1, stronger effect = lower value",0.9
same,normalized growth,"locus YGL253W, strain hxk2, stronger effect = lower value",0.899 (active)
same,normalized growth,"locus YGR135W, strain pre9, stronger effect = lower value",0.915
same,normalized growth,"locus YGR252W, strain gcn5, stronger effect = lower value",0.713 (active)
same,normalized growth,"locus YHR013C, strain ard1, stronger effect = lower value",0.955
same,normalized growth,"locus YHR027C, strain rpn1, stronger effect = lower value",0.956
same,normalized growth,"locus YHR030C, strain SLT2, stronger effect = lower value",0.947
same,normalized growth,"locus YHR079C, strain IRE1 (second series), stronger effect = lower value",0.974
same,normalized growth,"locus YHR079C, strain IRE1, stronger effect = lower value",0.936
same,normalized growth,"locus YHR094C, strain hxt1, stronger effect = lower value",0.97
same,normalized growth,"locus YHR129C, strain ARP1, stronger effect = lower value",0.918 (active)
same,normalized growth,"locus YHR142W, strain chs7, stronger effect = lower value",0.878
same,normalized growth,"locus YHR200W, strain rpn10, stronger effect = lower value",0.895 (active)
same,normalized growth,"locus YIL066C, strain RNR3, stronger effect = lower value",0.85 (active)
same,normalized growth,"locus YIL073C, strain SPO22, stronger effect = lower value",0.975
same,normalized growth,"locus YIL125W, strain kgd1, stronger effect = lower value",0.948
same,normalized growth,"locus YIR030C, strain dcg1, stronger effect = lower value",0.97
same,normalized growth,"locus YJL092W, strain hpr5, stronger effect = lower value",0.927
same,normalized growth,"locus YJL095W, strain BCK1 (second series), stronger effect = lower value",0.948
same,normalized growth,"locus YJL095W, strain BCK1, stronger effect = lower value",0.858 and 0.946
same,normalized growth,"locus YJL115W, strain asf1, stronger effect = lower value",0.949
same,normalized growth,"locus YJL129C, strain trk1, stronger effect = lower value",0.904
same,normalized growth,"locus YJL134W, strain LCB3, stronger effect = lower value",0.963
same,normalized growth,"locus YJL154C, strain vps35, stronger effect = lower value",0.966
same,normalized growth,"locus YJL164C, strain tpk1, stronger effect = lower value",0.974
same,normalized growth,"locus YJL166W, strain qcr8, stronger effect = lower value",0.94
same,normalized growth,"locus YJL168C, strain set2, stronger effect = lower value",0.977
same,normalized growth,"locus YJL187C, strain SWE1 (second series), stronger effect = lower value",0.889
same,normalized growth,"locus YJL187C, strain SWE1, stronger effect = lower value",0.951
same,normalized growth,"locus YJR066W, strain TOR1, stronger effect = lower value",0.92
same,normalized growth,"locus YKL009W, strain mrt4, stronger effect = lower value",0.916
same,normalized growth,"locus YKL068W, stronger effect = lower value",0.97
same,normalized growth,"locus YKL085W, strain MDH1 (second series), stronger effect = lower value",0.959
same,normalized growth,"locus YKL085W, strain MDH1, stronger effect = lower value",0.959
same,normalized growth,"locus YKL160W, strain elf1, stronger effect = lower value",0.981
same,normalized growth,"locus YKL190W, strain CNB1, stronger effect = lower value",0.953
same,normalized growth,"locus YKR001C, strain vps1, stronger effect = lower value",0.662 (active)
same,normalized growth,"locus YKR026C, strain gcn3, stronger effect = lower value",0.927
same,normalized growth,"locus YKR091W, strain srl3, stronger effect = lower value",0.96
same,normalized growth,"locus YLL001W, strain dnm1, stronger effect = lower value",0.964
same,normalized growth,"locus YLL026W, stronger effect = lower value",0.941
same,normalized growth,"locus YLL041C, strain sdh2, stronger effect = lower value",0.934
same,normalized growth,"locus YLR027C, strain aat2, stronger effect = lower value",0.939
same,normalized growth,"locus YLR039C, strain RIC1, stronger effect = lower value",0.647 (active)
same,normalized growth,"locus YLR058C, strain SHM2, stronger effect = lower value",0.905
same,normalized growth,"locus YLR102C, strain apc9, stronger effect = lower value",0.974
same,normalized growth,"locus YLR113W, strain HOG1, stronger effect = lower value",0.977
same,normalized growth,"locus YLR221C, strain rsa3, stronger effect = lower value",0.916
same,normalized growth,"locus YLR258W, strain gsy2, stronger effect = lower value",0.951
same,normalized growth,"locus YLR262C, strain YPT6 (second series), stronger effect = lower value",0.956
same,normalized growth,"locus YLR268W, strain sec22, stronger effect = lower value",0.9
same,normalized growth,"locus YLR320W, strain mms22, stronger effect = lower value",0.848 (active)
same,normalized growth,"locus YLR330W, strain CHS5, stronger effect = lower value",0.839 (active)
same,normalized growth,"locus YLR342W, strain FKS1, stronger effect = lower value",0.946
same,normalized growth,"locus YLR357W, strain rsc2, stronger effect = lower value",0.952
same,normalized growth,"locus YLR370C, strain arc18, stronger effect = lower value",0.925
same,normalized growth,"locus YLR371W, strain rom2, stronger effect = lower value",0.934
same,normalized growth,"locus YLR384C, strain iki3, stronger effect = lower value",0.966
same,normalized growth,"locus YLR418C, strain cdc73, stronger effect = lower value",0.753 (active)
same,normalized growth,"locus YML016C, strain PPZ1, stronger effect = lower value",0.948
same,normalized growth,"locus YML032C, strain rad52, stronger effect = lower value",0.895 (active)
same,normalized growth,"locus YML120C, strain ndi1, stronger effect = lower value",0.953
same,normalized growth,"locus YML124C, strain tub3, stronger effect = lower value",0.949
same,normalized growth,"locus YMR058W, strain fet3, stronger effect = lower value",0.934
same,normalized growth,"locus YMR078C, strain ctf18, stronger effect = lower value",0.963
same,normalized growth,"locus YMR125W, strain sto1, stronger effect = lower value",0.956
same,normalized growth,"locus YMR129W, stronger effect = lower value",0.961
same,normalized growth,"locus YMR205C, strain PFK2, stronger effect = lower value",0.934
same,normalized growth,"locus YMR223W, strain ubp8, stronger effect = lower value",0.894 (active)
same,normalized growth,"locus YMR231W, strain pep5, stronger effect = lower value",0.929
same,normalized growth,"locus YMR307W, strain GAS1, stronger effect = lower value",0.596 (active)
same,normalized growth,"locus YNL067W, strain RPL9B, stronger effect = lower value",0.912
same,normalized growth,"locus YNL071W, strain lat1, stronger effect = lower value",0.898 (active)
same,normalized growth,"locus YNL128W, strain TEP1, stronger effect = lower value",0.929
same,normalized growth,"locus YNL183C, strain NPR1, stronger effect = lower value",0.923
same,normalized growth,"locus YNL209W, strain ssb2, stronger effect = lower value",0.971
same,normalized growth,"locus YNL233W, strain BNI4, stronger effect = lower value",0.792 (active)
same,normalized growth,"locus YNL248C, strain rpa49, stronger effect = lower value",0.98
same,normalized growth,"locus YNL250W, strain rad50, stronger effect = lower value",1
same,normalized growth,"locus YNL271C, strain bni1, stronger effect = lower value",0.97
same,normalized growth,"locus YNL298W, strain CLA4, stronger effect = lower value",0.955
same,normalized growth,"locus YNL307C, strain MCK1, stronger effect = lower value",0.786 (active)
same,normalized growth,"locus YNL322C, strain KRE1 (second series), stronger effect = lower value",0.928
same,normalized growth,"locus YNR049C, strain mso1, stronger effect = lower value",0.942
same,normalized growth,"locus YNR052C, strain pop2, stronger effect = lower value",0.997
same,normalized growth,"locus YOL012C, strain htz1",0.93
same,normalized growth,"locus YOL147C, strain pex11, stronger effect = lower value",0.885 (active)
same,normalized growth,"locus YOR001W, strain rrp6, stronger effect = lower value",0.906
same,normalized growth,"locus YOR061W, strain CKA2, stronger effect = lower value",0.959
same,normalized growth,"locus YOR069W, strain VPS5, stronger effect = lower value",0.951
same,normalized growth,"locus YOR070C, strain gyp1, stronger effect = lower value",0.947
same,normalized growth,"locus YOR080W, strain dia2, stronger effect = lower value",0.947
same,normalized growth,"locus YOR083W, strain WHI5, stronger effect = lower value",0.977
same,normalized growth,"locus YOR106W, strain vam3, stronger effect = lower value",0.94
same,normalized growth,"locus YOR136W, strain idh2, stronger effect = lower value",0.957
same,normalized growth,"locus YOR144C, strain elg1, stronger effect = lower value",0.945
same,normalized growth,"locus YOR184W, strain ser1, stronger effect = lower value",0.72 (active)
same,normalized growth,"locus YOR231W, strain MKK1, stronger effect = lower value",0.924
same,normalized growth,"locus YOR265W, strain rbl2, stronger effect = lower value",0.949
same,normalized growth,"locus YOR270C, strain vph1, stronger effect = lower value",0.799
same,normalized growth,"locus YOR290C, strain snf2, stronger effect = lower value",0.917
same,normalized growth,"locus YOR316C, strain cot1, stronger effect = lower value",0.973
same,normalized growth,"locus YPL051W, strain arl3, stronger effect = lower value",0.895 (active)
same,normalized growth,"locus YPL078C, strain atp4, stronger effect = lower value",0.962
same,normalized growth,"locus YPL106C, strain sse1, stronger effect = lower value",0.908
same,normalized growth,"locus YPL240C, strain hsp82, stronger effect = lower value",0.937
same,normalized growth,"locus YPL241C, strain CIN2, stronger effect = lower value",0.963
same,normalized growth,"locus YPL256C, strain CLN2, stronger effect = lower value",0.906
same,normalized growth,"locus YPR119W, strain clb2, stronger effect = lower value",0.971
same,normalized growth,"locus YPR141C, strain kar3, stronger effect = lower value",0.974
same,normalized growth,"locus YPR163C, strain tif3, stronger effect = lower value",0.849 (active)
same,normalized growth,"locus YPR167C, strain met16, stronger effect = lower value",0.942
same,normalized growth,"strain wtn01, stronger effect = lower value",0.877 (active)
